Six1-Eya2 blk – Six1/Eya2 interaction inhibition; Q15475+O00167; AlphaScreen GST-Six1/His-Eya2 binding, biochemical; active compounds read low; activity change, % (no concentration beside the values); 360,000 tested, 0.56% active; AID 651725
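AlphaScreen luminescence read after one hour at 37 °C in darkness. Pin-transferred compounds met GST-Six1 and His-Eya2 protein (5X stock 250 nM/500 nM) plus glutathione donor and Ni-chelate acceptor beads (5X, 50 ug/mL).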
PI5P4Ka inh – PI5P4K alpha (human) kinase inhibition; AID 652105; max response, %; 330,000 tested, 1.2% active; P48426; PI5P4Kalpha enzyme, ADP-Glo luminescence, 60 min; active compounds read low; active = max response of -50% or lower; inconclusive = between -30% and -50%; inactive = -30% or higher; note: value at the top dose of about 77 µM
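Single end-point luminescence (ADP-Glo) quantified ADP from PI5P4Kalpha turnover; ATP 5 microM final, 1 h at RT, 0.1% CHAPS and 0.28 mM EGTA in HEPES pH 7.4.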
PI4K2A block – inhibitors of human PI4K2A. activity change, negative = inhibition, % at 76.9 µM. AID 1346378. 420,000 tested, 0.13% active. purified PI4K2A, ADP-Glo luminescence, 1 h; active compounds read low; in the data active = activity change below about -50%; inconclusive = mostly about -30% to -49%
Target sequence (Q9BTU6 whole entry, looked up): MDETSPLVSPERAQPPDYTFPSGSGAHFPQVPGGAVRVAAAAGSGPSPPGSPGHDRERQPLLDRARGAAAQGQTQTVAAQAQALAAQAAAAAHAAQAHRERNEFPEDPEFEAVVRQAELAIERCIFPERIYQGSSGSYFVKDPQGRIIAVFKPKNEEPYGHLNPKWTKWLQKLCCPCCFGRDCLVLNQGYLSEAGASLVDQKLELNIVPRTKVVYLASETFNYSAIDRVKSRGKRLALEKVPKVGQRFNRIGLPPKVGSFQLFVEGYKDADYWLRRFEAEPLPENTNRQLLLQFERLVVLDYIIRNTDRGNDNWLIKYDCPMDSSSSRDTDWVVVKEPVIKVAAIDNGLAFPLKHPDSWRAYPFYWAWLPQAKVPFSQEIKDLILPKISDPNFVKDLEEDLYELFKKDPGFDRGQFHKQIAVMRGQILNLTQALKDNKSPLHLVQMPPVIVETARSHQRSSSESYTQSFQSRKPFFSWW
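Compounds are screened against recombinant PI4K2A using PI as substrate and ATP, the latter dispensed at 300 microM. Reactions run one hour at ambient temperature before ADP-Glo detection; full inhibition defined by wells lacking enzyme.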
Akt phos inh – blocks phosphorylation of Akt | AID 651550 | activity change, % for hits at 50 µM | Neuro2A IGF-stimulated pAkt S473 HTRF, 20 min; active compounds read low | 360,000 tested, 0.32% active; in the data active = activity change below about -80%; inconclusive = mostly about -51% to -80%
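Neuro2A cells in DMEM with 0.5% FBS, overnight at 37 deg C, given compound at single 50 µM final, then IGF (6 nM final) for 20 min at 37 deg C. Lysed; phospho-Akt Ser473 by HTRF after 24 h, 665/615 ratio.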
CtBP-E1A blk – CtBP/E1A binding inhibition; activity change, % (concentration not given with the values); 340,000 tested, 0.49% active; AlphaScreen GST-E1A/His-CtBP binding, 1536-well; active compounds read low
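In 5 uL wells, 23 nL compound meets equimolar GST-E1A and His-CtBP (5X stock 125 nM each) for 2 h, 37 °C. Beads (5X, 50 ug/mL) then 1 h, 37 °C, dark.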
Of the large screens only hits and unclear results are named; the others gave an inactive call. Most compounds without a hit are left out; they make up all but 1.8% or so of the library. Cut-off read from the data, not from the text of the source, unless noted: active = activity change below about -65%; inconclusive = mostly about -30% to -63%; inactive = weaker than that.

Nc1c(C=C2C=CC(=O)C=C2)c(=O)nc2snc(SCc3ccccc3)n12	PI5P4Ka inh -51 (no result: CtBP-E1A blk)
Cc1ccc(-n2c(CCc3nc4ccccc4[nH]3)n[nH]c2=S)cc1	PI5P4Ka inh -58
CCCn1c(N2CCN(CC(=O)NCc3cccs3)CC2)nc2ccccc21	Akt phos inh -109.7%
Oc1c(CN2CCN(c3ccccn3)CC2)cc(Cl)c2cccnc12	Six1-Eya2 blk -90, CtBP-E1A blk -97
O=C1CSC(=S)N1/N=C/c1ccc(O)c(O)c1O	Six1-Eya2 blk -91.0, PI5P4Ka inh -95.3, CtBP-E1A blk -93.7
COc1ccccc1N(CC(=O)NCCSc1ccccc1)S(=O)(=O)c1ccc(C)cc1	none (no result: Six1-Eya2 blk, PI5P4Ka inh, Akt phos inh, CtBP-E1A blk)
CCOc1cc(/C=C2\SC(=S)N(NS(=O)(=O)c3ccc(C)cc3)C2=O)ccc1O	PI5P4Ka inh -58.7 (no result: CtBP-E1A blk)
COc1cccc(CN(C)C[C@@H]2OCc3cnnn3CCCC(=O)N([C@H](C)CO)C[C@H]2C)c1	none
S=c1[nH]nc(-c2ccc(Cl)cc2)n1-c1ccc(Cl)cc1	none
CN(C)c1ccc(P(=O)(COc2ccc([N+](=O)[O-])cc2)c2ccc(N(C)C)cc2)cc1	none
CCCN1C(=O)/C(=C2/C=Cc3ccccc3N2CC)SC1=S	Six1-Eya2 blk -76.4, CtBP-E1A blk -75.6
CC(C)(C)OC(=O)[C@H](Cc1ccccc1)NC(=O)c1[nH]cnc1C(=O)N[C@@H](Cc1ccccc1)C(=O)OCc1ccccc1	none
O=C1NC(=Nc2ccccc2)S/C1=C\C=C\c1ccco1	Six1-Eya2 blk inconclusive, PI5P4Ka inh -94, PI4K2A block inconclusive
CC(C)CN(C(=O)c1cccc(Cl)c1)c1c(N)n(Cc2ccccc2)c(=O)[nH]c1=O	none
Cc1cc2c(cc1C)/C(=N/NC(=O)c1ccccn1)CCC2	none
N#Cc1c(N)sc(=S)c2c1CCCCC2	PI5P4Ka inh -91, PI4K2A block inconclusive
CCNC(=O)NC(=O)C(C)Sc1nc2cc(C(=O)OC)ccc2c(=O)n1-c1ccccc1 (stereo unspecified)	Akt phos inh -122%
O=C(O)c1ccccc1-c1ccccc1C(=O)Nc1ccc2c(c1)[nH]c(=O)c1ccccc12	Six1-Eya2 blk -72.2, PI5P4Ka inh inconclusive
CC(C)(C)c1nnc(N/N=C/c2ccccc2O)n(N)c1=O	Six1-Eya2 blk -91
Cc1cc(C(=O)OCC(=O)NC2CCCCC2C)c2ccccc2n1 (stereo unspecified)	none
CC(=O)N/N=C/c1cc(C(C)C)cc(/C=N/NC(C)=O)c1O	Six1-Eya2 blk -74, CtBP-E1A blk -84
CCOC(=O)/C(C#N)=C/c1ccc(OC(=O)c2ccccn2)cc1	Six1-Eya2 blk -87, PI4K2A block inconclusive
CN(C)c1ccc(C=c2c3cc(O)ccc3n3c2cc(-c2ccccc2)[n+]3C)cc1	Six1-Eya2 blk -74, PI5P4Ka inh -54, PI4K2A block inconclusive
COc1ccc(-c2cc(=O)n(-c3nc4ccccc4[nH]3)[nH]2)cc1	Six1-Eya2 blk inconclusive, CtBP-E1A blk -65 (no result: PI5P4Ka inh)
CCN(CC)c1ccc(/C=N/Nc2nc(C)cc(=O)[nH]2)c(O)c1	Six1-Eya2 blk -92, CtBP-E1A blk -98
S=c1[nH]nc(SCc2ccccc2)c2[nH]cnc12	PI5P4Ka inh inconclusive
O=C(CCN1CCOCC1)N/N=C/c1cc(Br)cc(Br)c1O	Six1-Eya2 blk -83, CtBP-E1A blk -73
Cn1nc(C(=O)NCc2ccccn2)c2ccccc2c1=O	Akt phos inh -93.7%
Nc1ccc(S(=O)(=O)NNC(=O)C(=O)NNc2ccccn2)cc1	Six1-Eya2 blk -92.6, CtBP-E1A blk -68.5
CCOc1cc(/C=N/NC(=O)c2c(-c3ccccc3)noc2C)ccc1O	none
C=CCNc1nc(NCCOC)c2sc(-c3ccccc3)cc2n1	none
Cc1c(N)c(C(C)(C)C)cc(C(C)(C)C)c1[N+](=O)[O-]	none
COc1ccccc1C(c1c(O)nc(SC)[nH]c1=O)c1c(O)nc(SC)[nH]c1=O	PI5P4Ka inh -51
C=CCn1c(SCC(=O)NC(=O)NCc2ccco2)nc2sc(CC)cc2c1=O	PI5P4Ka inh -50
CCCCNC(=O)N(O)C1N(/N=C/c2ccccc2F)C(=S)SC1(C)C (stereo unspecified)	none
Fc1ccc(-c2csc3ncnc(N4CCN(c5ccccc5)CC4)c23)cc1	Six1-Eya2 blk inconclusive
Cc1ccn2c(Nc3ccccc3)c(-c3ccccn3)nc2c1	Six1-Eya2 blk -74, CtBP-E1A blk -78
O=C1c2ccccc2-c2onc3ccc(NCCCn4ccnc4)c1c23	Six1-Eya2 blk -78 (no result: PI5P4Ka inh)
O=C1C(Nc2ccccc2)=C2CCCC=C2N1c1ccccc1	none
Cc1cc(C(=O)N/N=C/c2ccccn2)n[nH]1	none (no result: CtBP-E1A blk)
CC1=NN(c2cccc(F)c2)C(=O)/C1=C/c1ccc(N(C)C)cc1	none
CCCN(C(=O)Cc1nc(N)n[nH]1)C1(C(=O)Nc2ccccc2C)CCCCC1	none
S=C(Nc1ccc(N2CCOCC2)cc1)Nc1ccc2nc(-c3ccco3)c(-c3ccco3)nc2c1	Six1-Eya2 blk inconclusive, PI5P4Ka inh -78, PI4K2A block inconclusive, CtBP-E1A blk inconclusive
Cc1ccc(CN(Cc2ccco2)C(=S)NCC(=O)O)cc1	none
Nc1nnc(CC(=O)N/N=C/c2ccc(-c3cccc(C(=O)O)c3)o2)s1	Six1-Eya2 blk -65.7, PI5P4Ka inh -57.1, CtBP-E1A blk -71.3
OCC#CCSc1nnc(-c2ccc(Br)cc2)o1	none (no result: PI5P4Ka inh)
O=C(O)COc1ccccc1/C=N/NC(=O)c1cccc(S(=O)(=O)Nc2cccc(Cl)c2)c1	Six1-Eya2 blk inconclusive, CtBP-E1A blk -71.1
CC(=O)Nc1ccc(SCC(=O)O)cc1	none
NC1=NC(=O)/C(=C/c2cc(Br)c(O)c(Br)c2)S1	PI5P4Ka inh -89
CC(=O)Nc1cc(-c2cccc(CO)c2)cn2c(-c3ccc(C(C)=O)cc3)cnc12	none
O=C(CCCCCN1C(=O)c2cccc3cccc(c23)C1=O)NCc1cccnc1	none
Clc1ccc2ccc3cccnc3c2n1	none (no result: CtBP-E1A blk)
Cc1nc2ccc([N+](=O)[O-])cc2c(=O)n1Cc1ccccc1Br	none
CCCN1/C(=C2/SC(=S)N(CC)C2=O)C=Cc2ccccc21	Six1-Eya2 blk -79.8, CtBP-E1A blk -69.9
O=C(CSc1cccc2cccc(Cl)c12)OCC(=O)N1CCN(C(=O)c2ccco2)CC1	none
N#CC1=C2SCN(Cc3ccccc3)CN2C(=O)CC1c1ccc2c(c1)OCO2 (stereo unspecified)	PI5P4Ka inh -58
O=S(=O)(c1ccc(F)cc1)N1CCC(N2CCCCCC2)CC1	none
Cc1cc(-c2n[nH]c(=S)n2/N=C/c2cccc(O)c2)n[nH]1	none
Cc1ccc(C(=O)Nc2nc(-c3ccccn3)cs2)s1	Six1-Eya2 blk -90, CtBP-E1A blk -91
CC(=C/c1ccccc1)/C=N/NC(=O)c1cnccn1	none
O=C1NC(=O)/C(=C\c2ccc(O)cc2O)S1	Six1-Eya2 blk inconclusive, PI5P4Ka inh -92 (no result: CtBP-E1A blk)
Cc1ccc([N+](=O)[O-])cc1S(=O)(=O)Nc1ccccn1	none

Screens (PubChem)
